Reference: PubChem BioAssay (NCATS)
Values joined by “and” are separate entries in the source; they are usually repeats but may differ in a detail not shown here. Equal entries are not always repeated. Results filed as inconclusive are left out. Entries that show only a call come without a potency. Active and inactive are the calls of the source. Unless noted, calls follow the shape of the dose curve; as a rule, active = well fitted curve in the direction sought with a large enough effect; inconclusive = small, poorly fitted or top-dose-only effect, or another doubt; inactive = no such curve, though single readings can be large; an effect the other way counts as inactive or inconclusive.

Tests used:
[1] = Cytotoxicity counterscreen for NFkB agonists and antagonists (AID 624476); also: potency is read from the fitted curve at half-maximal effect
[2] = qHTS Assay for Identification of Small Molecule Agonists for NFkB Signaling Pathway. (AID 624478);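 also: compounds tested together with TNF alpha at its EC50 of 10 pM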
How it was run: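 Read-out: 460/530 nm emission at 405 nm excitation after 2 h LiveBLAzer loading; ME-180 NFkB-bla reporter cells exposed 5 h at 37 C to compounds with 10 pM TNF alpha final.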

[3] = qHTS Assay for Identification of Small Molecule Antagonists for NFkB Signaling Pathway. (AID 624479; calls by dose curve;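 also: pathway stimulated with TNF alpha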; also: potency is read from the fitted curve at half-maximal effect)
[4] = Cell Proliferation Assay against the TMD8 Cell Line (AID 651645); settings: TMD8 DLBCL cell line proliferation/viability; at 46.1 µM (top of the series) unless noted;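 also: cells exposed to compound for 48 h before reading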
How it was run: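 TMD8 ABC DLBCL cells, 500 per well in phenol red-free RPMI with 5% FBS, were treated with compound by pin transfer and incubated 48 hours at 37C, 5% CO2. Viability was read by CellTiter-Glo luminescence, normalised to DMSO (100%) and 9.2 uM bortezomib (0%).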

[5] = Cell Proliferation Assay against the HBL1 Cell Line (AID 651646); settings: HBL1 DLBCL cells; at 46.1 µM (top of the series) unless noted;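 also: cells exposed to compound for 48 h before reading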
How it was run: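 CellTiter-Glo luminescence after 48 h compound exposure at 37C gives percent activity, with DMSO as 100% and 9.2 uM bortezomib final as 0%. Cells: 500 log-phase HBL1 per well, RPMI plus 5% FBS.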

[6] = Cell Proliferation Assay against the TMD8 Cell Line (Caspase readout at 16 hrs) (AID 651712); also: potency is read from the fitted curve at half-maximal effect
How it was run: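 Caspase-Glo luminescence measured apoptosis after a 16 h, 37 C compound exposure of TMD8 cells (500 cells/well, 5% FBS RPMI). DMSO set 0% and bortezomib at 9.2 uM final set 100% activity.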

[7] = Cell Proliferation Assay against the TMD8 Cell Line (Caspase readout at 8 hrs) (AID 651713)
How it was run: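 Apoptosis readout: caspase 3/7 luminescence (Caspase-Glo), 15 min RT. Cells: TMD8, 500/well, RPMI + 5% FBS, no phenol red. Exposure 8 h, 37C. % activity vs DMSO = 0, bortezomib 9.2 uM final = 100.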

[8] = HTS Assay for Allosteric Antagonists of the Human D2 Dopamine Receptor: Hit Validation in HTRF (AID 624455); also: potency is read from the fitted curve at half-maximal effect
How it was run: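 HTRF read-out; cells stably expressing D1 receptor; hits scored for inhibition of D1-mediated response. Primary screen: calcium flux, force-coupled inducible Hek293 Trex D2 line, antagonism vs EC80 dopamine.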

[9] = qHTS assay for small molecule agonists of the antioxidant response element (ARE) signaling pathway (AID 651741; active = well fitted activation curve with a large enough effect in the signal ratio; the % refers to the signal ratio; also: potency is read from the fitted curve at half-maximal effect)
How it was run: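 Agonist activity is measured as ARE-driven beta-lactamase expression in a stable HepG2 reporter line, using 16 h compound treatment at 37 C and a FRET substrate fluorescence readout after 2 h.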

[10] = qHTS assay for small molecule activators of the p53 signaling pathway (AID 651743; active = well fitted activation curve with a large enough effect in the signal ratio, not every such curve was filed as active; the % refers to the signal ratio; also: potency is read from the fitted curve at half-maximal effect); settings: HCT-116 p53RE-bla, beta-lactamase FRET ratio, 16 h; activation: stronger effect = higher value
How it was run: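 A beta-lactamase reporter under p53 response element control, stably carried by HCT-116 cells, reported pathway activation. Test compounds were applied for 16 hours at 37 C, and fluorescence was measured 2 hours after adding the B/G FRET substrate.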

Cc1ccc2c(c1)C(=O)[C@@]1(O)CCN(c3ccccc3)C1=N2
Potency [1]: inactive | outcome [2]: inactive | Potency [3]: inactive | viability (% of control) [4]: 77.6% | viability, percent of control [5]: 74.4% | Potency [6]: inactive | Potency [7]: inactive

NC(=O)c1cnccn1
Potency [8]: inactive | Potency [9]: inactive | activation [10]: 0.545% (inactive) and -2.21% (inactive)

NC(N)=NC(=O)c1nc(Cl)c(N)nc1N
Potency [8]: inactive | activation [10]: -2.4% (inactive)

CCOC(=O)C1=C[C@@]2(CC)CCCN3CCc4c(n1c1ccccc41)[C@H]32
Potency [1]: inactive | outcome [2]: inactive | Potency [3]: inactive | viability (% of control) [4]: 87.1% [at 29.8 µM] | viability, percent of control [5]: 96.9% [at 29.8 µM] | Potency [6]: inactive | Potency [7]: inactive

CCC(=O)N[C@H]1CC[C@H](C(=O)N(C)c2ccc(-c3nc4ccccc4o3)cc2)C1
Potency [1]: inactive | outcome [2]: inactive | Potency [3]: inactive | viability (% of control) [4]: 77.3% | viability, percent of control [5]: 74.7% | Potency [6]: inactive | Potency [7]: inactive

Cc1cc(-c2ccc(CC(=O)Nc3ccc(-c4cccnc4)cc3)cc2)ccn1
Potency [1]: inactive | outcome [2]: inactive | Potency [3]: inactive | viability (% of control) [4]: 62.3% | viability, percent of control [5]: 101%

CCOc1cc(C(=O)Nc2ccc(Cl)c(-c3nc4ccccc4[nH]3)c2)cc(OCC)c1OCC
Potency [1]: inactive | outcome [2]: inactive | Potency [3]: inactive | viability (% of control) [4]: 69.8% | viability, percent of control [5]: 85.2% | Potency [6]: inactive | Potency [7]: inactive

Cc1n[nH]c(C)c1Cc1sc2c(c1C(=O)N1C[C@H](O)CO1)c(=O)n(C)c(=O)n2CC(C)C
Potency [1]: inactive | outcome [2]: inactive | Potency [3]: inactive | viability (% of control) [4]: 68.3% | viability, percent of control [5]: 76% | Potency [6]: inactive | Potency [7]: inactive

Nc1nccc(-c2ccc3noc(-c4ccc(Cl)cc4)c3c2)n1
Potency [1]: inactive | outcome [2]: inactive | Potency [3]: 3.75 µM (active) | viability (% of control) [4]: 81.3% | viability, percent of control [5]: 109% | Potency [6]: inactive | Potency [7]: inactive

Cn1c(=O)c(F)c(Nc2ccc(I)cc2F)c2c(=O)n(C[C@@H](O)CO)cnc21
Potency [1]: inactive | outcome [2]: inactive | Potency [3]: inactive | viability (% of control) [4]: 63.3% | viability, percent of control [5]: 38.3% | Potency [6]: inactive

COc1cc(Oc2ccnc3cc(OC)c(OC)cc23)ccc1NC(=O)NC(C)c1nccs1 (stereo not given)
Potency [1]: inactive | outcome [2]: inactive | Potency [3]: 16.8 µM (active) | viability (% of control) [4]: 69% | viability, percent of control [5]: 59.4%

O=C1CCC(N2C(=O)c3ccccc3C2=O)C(=O)N1 (stereo not given)
Potency [8]: inactive | Potency [9]: inactive | activation [10]: -2.08% (inactive)

Cc1[nH]c(=O)c(C#N)cc1-c1ccncc1
Potency [8]: inactive | Potency [9]: inactive | activation [10]: -6.25% (inactive)

CO[C@@H]1[C@H](N(C)C(=O)c2ccccc2)C[C@H]2O[C@]1(C)n1c3ccccc3c3c4c(c5c6ccccc6n2c5c31)C(=O)NC4
Potency [1]: inactive | outcome [2]: inactive | Potency [3]: inactive | viability (% of control) [4]: 7.74% | viability, percent of control [5]: 23% | Potency [6]: 2.09 µM (active)

O=C1[C@H](Cc2ccc(O)cc2)N2C(=O)CCN(C(=O)NCc3ccccc3)[C@H]2CN1Cc1cccc2ccccc12
Potency [1]: inactive | outcome [2]: inactive | Potency [3]: inactive | viability (% of control) [4]: 27.3% | viability, percent of control [5]: 32.2% | Potency [6]: 23.5 µM (active) | Potency [7]: inactive

C[C@@H]1C[C@H]2[C@@H]3CCC4=CC(=O)C=C[C@]4(C)C3(F)[C@@H](O)C[C@]2(C)[C@@]1(O)C(=O)CO (stereo not given in full)
Potency [1]: inactive | outcome [2]: inactive | Potency [3]: inactive | viability (% of control) [4]: 40.7% | viability, percent of control [5]: 28.2% | Potency [6]: inactive | Potency [7]: inactive

Cc1c(CN2CCN(C(=O)C(C)C)CC2)sc2c(N3CCOCC3)nc(-c3cnc(N)nc3)nc12
Potency [1]: 0.148 µM (active) | outcome [2]: inactive | Potency [3]: inactive | viability (% of control) [4]: 3.51% | viability, percent of control [5]: 45.6%

CNC[C@H](O)c1cccc(O)c1
Potency [8]: 1.84 µM (active) | Potency [9]: inactive

Cc1cc2c(C(C)C)c(O)c(O)c(C=O)c2c(O)c1-c1c(C)cc2c(C(C)C)c(O)c(O)c(C=O)c2c1O
Potency [8]: inactive | outcome [2]: inactive | viability (% of control) [4]: 5.42% | viability, percent of control [5]: 6.38% | Potency [6]: inactive

CNCc1ccc(-c2[nH]c3cc(F)cc4c3c2CCNC4=O)cc1
Potency [1]: inactive | outcome [2]: inactive | Potency [3]: 21.1 µM (active) | viability (% of control) [4]: 79.6% | viability, percent of control [5]: 73.9%

COc1ccc(CC2=NN3C([C@@H](CCc4ccccc4)[C@@H](C)O)=NC(C)C3C(=O)N2)cc1OC (stereo not given in full)
Potency [1]: inactive | outcome [2]: inactive | Potency [3]: inactive | viability (% of control) [4]: 72.3% | viability, percent of control [5]: 73.7% | Potency [6]: inactive | Potency [7]: inactive

O=NN(CCCl)C(=O)NCCCl
Potency [8]: inactive | activation [10]: 14.7% (inactive)

Cn1cnc([N+](=O)[O-])c1Sc1ncnc2nc[nH]c12
Potency [8]: inactive | Potency [9]: 27.3 µM (active) and 37.6 µM (active) | Potency [10]: 25.1 µM (active) and 28.2 µM (active)

CCCC(CCC)C(=O)O
Potency [8]: inactive | Potency [9]: inactive

CC(=O)Oc1ccccc1C(=O)O
Potency [8]: inactive | Potency [9]: inactive | activation [10]: -2.89% (inactive) and -7.19% (inactive) and 1.5% (inactive)

NC(=O)C1CCCc2c1[nH]c1ccc(Cl)cc21 (stereo not given)
Potency [1]: inactive | outcome [2]: inactive | Potency [3]: inactive | viability (% of control) [4]: 94.1% | viability, percent of control [5]: 73.1% | Potency [6]: inactive | Potency [7]: inactive
